This is an account of results in PubChem BioAssay (NCATS).

Records with an inconclusive call do not appear. A number with no mark means an inactive call. Activity calls are given as the source filed them. Calls follow the shape of the dose curve; as a rule, active = well fitted curve in the direction sought with a large enough effect; inconclusive = small, poorly fitted or top-dose-only effect, or another doubt; inactive = no such curve, though single readings can be large; an effect the other way counts as inactive or inconclusive.
Potency is read from the fitted curve at half-maximal effect.

A short description of the first experiment: qHTS of pediatric cancer cell lines to identify multiple opportunities for drug repurposing: Primary screen for SJ-GBM2 cells (AID 1347091).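 As to activity change, negative = cytotoxic: plate controls were DMSO neutral control for no effect and bortezomib for full effect.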 The settings on record: SJ-GBM2 viability, CellTiter-Glo luminescence, 48 h; series mostly up to 46 µM; activity change, negative = cytotoxic: at the top concentration. The method in brief:
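Eight- or eleven-point concentration series, 48 h treatment at 37 degrees C in growth media; readout CellTiter-Glo luminescence. Potency and efficacy were taken from the concentration-response curves.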
A general note: Quantitative high-throughput screening tests each substance at several concentrations.
In the case of `C/C=C/c1ccc(OC)cc1`, the “activity change, negative = cytotoxic” value was 27.4%.

With `O=C(Nc1ccc(Oc2ccc(Cl)cc2)c(Cl)c1)c1cc(I)cc(I)c1O`, the Potency was 15 µM (active).

Regarding `OC[C@H]1O[C@@H](n2cnc3c(=S)nc[nH]c32)[C@H](O)[C@@H]1O`, the Potency was 3.76 µM (active).

In the case of `CC(C)(C)CC(C)(C)c1ccc(O)c(Cc2ccc(Cl)cc2Cl)c1`, the Potency is 21.1 µM (active).

On to `CCOC(=O)[C@H](CCc1ccccc1)N[C@@H](C)C(=O)N1Cc2ccccc2C[C@H]1C(=O)O`, for which the “activity change, negative = cytotoxic” value was 2.08%.

In the case of `C[C@@H](CN(C)C)CN1c2ccccc2Sc2ccccc21`, the “activity change, negative = cytotoxic” value was -29.5%.

Regarding `O=C(OCC(O)CO)c1ccccc1Nc1ccnc2cc(Cl)ccc12` (stereo not given), the “activity change, negative = cytotoxic” value is 14.6%.

For `Oc1ccc(Cl)c2cccnc12`, the “activity change, negative = cytotoxic” value is 2.29%.

Regarding `c1ccc(-c2ccc(C(c3ccccc3)n3ccnc3)cc2)cc1` (stereo not given), the “activity change, negative = cytotoxic” value was 16.6%.

Turning to `NC(=O)C(=O)N/N=C/c1ccc([N+](=O)[O-])o1`, the “activity change, negative = cytotoxic” value was 70.9%.

Take `COc1cc2c(cc1OC)C(C(C(=O)N(CCc1ccc(OC)c(OC)c1OC)CCc1ccc(OC)c(OC)c1OC)c1ccccc1)=NCC2` (stereo not given): the “activity change, negative = cytotoxic” value is -18.1%.

For the compound `O=C1OC2(c3ccc(O)cc3Oc3cc(O)ccc32)c2ccccc21`, the “activity change, negative = cytotoxic” value is 8.88%.

For `COc1cc(C(=S)N2CCOCC2)cc(OC)c1OC`, the “activity change, negative = cytotoxic” value was -0.931%.

With `C=C(CC)C(=O)c1ccc(OCC(=O)O)c(Cl)c1Cl`, the “activity change, negative = cytotoxic” value was 22.9%.

Take `CC(=O)OCC(=O)[C@@]12OC(C)(C)O[C@@H]1C[C@H]1[C@@H]3C[C@H](F)C4=CC(=O)C=C[C@]4(C)[C@@]3(F)[C@@H](O)C[C@@]12C`: the “activity change, negative = cytotoxic” value was 4.42%.

For `CCn1cc(C(=O)O)c(=O)c2cnc(N3CCCC3)nc21`, the activity change, negative = cytotoxic is -2.71% [at 9.22 µM].

For `CC(C)NC[C@@H](O)COc1cccc2ccccc12`, the “activity change, negative = cytotoxic” value was 5.31%.

Turning to `CCOc1ccc2nc3cc(N)ccc3c(N)c2c1`, the “activity change, negative = cytotoxic” value was 107%.

As for `CC(=O)N/N=C/c1ccc([N+](=O)[O-])o1`, the “activity change, negative = cytotoxic” value is 93.1%.

With `CNCC[C@@H](Oc1ccccc1C)c1ccccc1`, the “activity change, negative = cytotoxic” value was 9.45%.

As for `C#C[C@]1(OC(C)=O)CC[C@H]2[C@@H]3CCC4=C[C@@H](OC(C)=O)CC[C@@H]4[C@H]3CC[C@@]21C`, the “activity change, negative = cytotoxic” value was -1.83%.

For the compound `O=C(CCN1CCC(c2ccccc2)C1)c1ccc2c(c1)OCCO2` (stereo not given), the “activity change, negative = cytotoxic” value was 4.52%.

Take `COC1=CC(=O)C[C@@H](C)[C@]12Oc1c(Cl)c(OC)cc(OC)c1C2=O`: the Potency is 21.1 µM (active).

For `Oc1c(I)cc(I)c2cccnc12`, the Potency is 13.3 µM (active).

On to `CC1(C)OC[C@@H](COC(=O)CCc2ccc(OC[C@@H](O)CNCCNC(=O)N3CCOCC3)cc2)O1`, for which the “activity change, negative = cytotoxic” value was 4.62%.

The next experiment can be described thus: qHTS of pediatric cancer cell lines to identify multiple opportunities for drug repurposing: Primary screen for SK-N-MC cells (AID 1347093).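 As to activity change, negative = cytotoxic: plate controls were DMSO neutral control for no effect and bortezomib for full effect.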 The following applies: SK-N-MC viability, CellTiter-Glo luminescence, 48 h; series mostly up to 46 µM; activity change, negative = cytotoxic: at the top concentration. The gist of the method:
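Metabolically active cells were quantified by ATP-dependent luminescence (CellTiter-Glo, 15 min at room temperature) following 48 h treatment. Cells had been plated at 500-1,000 per well and settled for 5 h beforehand.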
Take `C/C=C/c1ccc(OC)cc1`: the “activity change, negative = cytotoxic” value is 2.59%.

As for `OC[C@H]1O[C@@H](n2cnc3c(=S)nc[nH]c32)[C@H](O)[C@@H]1O`, the Potency is 18.8 µM (active).

Consider `CCN(CC)CCOc1ccc(C(O)(Cc2ccc(Cl)cc2)c2ccc(C)cc2)cc1` (stereo not given), for which the Potency was 21.1 µM (active).

For `C[C@@H](CN(C)C)CN1c2ccccc2Sc2ccccc21`, the “activity change, negative = cytotoxic” value was -25.8%.

For the compound `CCCCCCCCCCCCCCCC[N+](C)(C)CCN(Cc1ccc(OC)cc1)c1ncccn1`, the Potency was 13.3 µM (active).

Turning to `C/C=C(/C(=C/C)c1ccc(O)cc1)c1ccc(O)cc1`, the Potency was 8.41 µM (active).

On to `O=C1OC2(c3ccc(O)cc3Oc3cc(O)ccc32)c2ccccc21`, for which the “activity change, negative = cytotoxic” value was -23%.

For `COc1cc(C(=S)N2CCOCC2)cc(OC)c1OC`, the “activity change, negative = cytotoxic” value was 7.76%.

Take `C=C(CC)C(=O)c1ccc(OCC(=O)O)c(Cl)c1Cl`: the Potency is 18.8 µM (active).

For the compound `CCn1cc(C(=O)O)c(=O)c2cnc(N3CCCC3)nc21`, the activity change, negative = cytotoxic is -9.99% [at 9.22 µM].

For the compound `COc1c(C)c2c(c(O)c1C/C=C(\C)CCC(=O)O)C(=O)OC2`, the Potency is 0.0841 µM (active).

As to `CCCSS/C(CCO)=C(\C)N(C=O)Cc1cnc(C)nc1N`, the Potency is 15 µM (active).

As for `CNCC[C@@H](Oc1ccccc1C)c1ccccc1`, the “activity change, negative = cytotoxic” value is -15%.

In the case of `COc1cccc2c1C(=O)c1c(O)c3c(c(O)c1C2=O)C[C@@](O)(C(C)=O)C[C@@H]3O[C@H]1C[C@H](N)[C@H](O)[C@H](C)O1`, the Potency was 0.0841 µM (active).

On to `CC1=C(C(=O)OC(C)C)C(c2cccc([N+](=O)[O-])c2)C(C(=O)OC2CN(C(c3ccccc3)c3ccccc3)C2)=C(N)N1` (stereo not given), for which the Potency was 6.68 µM (active).

Turning to `CC1(C)OC[C@@H](COC(=O)CCc2ccc(OC[C@@H](O)CNCCNC(=O)N3CCOCC3)cc2)O1`, the “activity change, negative = cytotoxic” value is -8.54%.

A further experiment can be described thus: qHTS of pediatric cancer cell lines to identify multiple opportunities for drug repurposing: Primary screen for BT-37 cells (AID 1347094).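 As to activity change, negative = cytotoxic: plate controls were DMSO for no effect and bortezomib for full effect.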 The following applies: BT-37 viability, CellTiter-Glo luminescence, 48 h; series mostly up to 57.3 µM; activity change, negative = cytotoxic: at the top concentration. The gist of the method:
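ATP-based luminescence (CellTiter-Glo) quantifies viability after a 48-hour exposure. Compounds are dosed across 8 or 11 final concentrations; DMSO and 2.3 µM bortezomib serve as controls.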
On to `C/C=C/c1ccc(OC)cc1`, for which the “activity change, negative = cytotoxic” value was 9.55%.

Consider `O=C(Nc1ccc(Oc2ccc(Cl)cc2)c(Cl)c1)c1cc(I)cc(I)c1O`, for which the “activity change, negative = cytotoxic” value is -4.64%.

Take `OC[C@H]1O[C@@H](n2cnc3c(=S)nc[nH]c32)[C@H](O)[C@@H]1O`: the Potency is 0.389 µM (active).

In the case of `CCOC(=O)[C@H](CCc1ccccc1)N[C@@H](C)C(=O)N1Cc2ccccc2C[C@H]1C(=O)O`, the “activity change, negative = cytotoxic” value was -9.12%.

Take `COc1ccc(CCN2CCC(Nc3nc4ccccc4n3Cc3ccc(F)cc3)CC2)cc1`: the Potency is 30.9 µM (active).

`CCCCCCCCCCCCCCCC[N+](C)(C)CCN(Cc1ccc(OC)cc1)c1ncccn1`: the Potency was 24.6 µM (active).

For `C/C=C(/C(=C/C)c1ccc(O)cc1)c1ccc(O)cc1`, the “activity change, negative = cytotoxic” value is -41.8%.

For the compound `O=C1OC2(c3ccc(O)cc3Oc3cc(O)ccc32)c2ccccc21`, the “activity change, negative = cytotoxic” value was -1.17%.

`COc1cc(C(=S)N2CCOCC2)cc(OC)c1OC`: the “activity change, negative = cytotoxic” value was -1.37%.

`CC(C)=CCC1C(=O)N(c2ccccc2)N(c2ccccc2)C1=O`: the “activity change, negative = cytotoxic” value was -14.5%.

With `CCn1cc(C(=O)O)c(=O)c2cnc(N3CCCC3)nc21`, the activity change, negative = cytotoxic is 0.276% [at 11.5 µM].

Take `CC(C)NC[C@@H](O)COc1cccc2ccccc12`: the “activity change, negative = cytotoxic” value is -11.2%.

Regarding `COc1c(C)c2c(c(O)c1C/C=C(\C)CCC(=O)O)C(=O)OC2`, the Potency was 0.389 µM (active).

On to `CCOc1ccc2nc3cc(N)ccc3c(N)c2c1`, for which the Potency was 15.5 µM (active).

Consider `CCCSS/C(CCO)=C(\C)N(C=O)Cc1cnc(C)nc1N`, for which the “activity change, negative = cytotoxic” value is -6.36%.

With `CNCC[C@@H](Oc1ccccc1C)c1ccccc1`, the “activity change, negative = cytotoxic” value is -3.21%.

Regarding `COc1cccc2c1C(=O)c1c(O)c3c(c(O)c1C2=O)C[C@@](O)(C(C)=O)C[C@@H]3O[C@H]1C[C@H](N)[C@H](O)[C@H](C)O1`, the Potency is 0.11 µM (active).

Regarding `O=C(CCN1CCC(c2ccccc2)C1)c1ccc2c(c1)OCCO2` (stereo not given), the “activity change, negative = cytotoxic” value was 4.01%.

As for `CC1(C)OC[C@@H](COC(=O)CCc2ccc(OC[C@@H](O)CNCCNC(=O)N3CCOCC3)cc2)O1`, the “activity change, negative = cytotoxic” value is 8.62%.
